# Laboratory results from PubChem BioAssay AID2599 (Sanford-Burnham Center for Chemical Genomics, 2010).
# Hit rate of the full screen: of about 330,000 compounds, about 5,800 (1.8%) were called active. The full list was thinned out, with actives kept by preference. Unmarked numbers belong to inactive results.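 How the source made its calls: active means inhibition above about 50% at the single tested dose (limit read from the data); inactive means the rest.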
# Biological target: Sentrin-specific protease 6 (Homo sapiens) (UniProt Q9GZR1)
# Experiment: inhibition of human SENP6 catalytic domain – biochemical, luminescence, uHTS, primary screen (AID 2599);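 further: plate controls were DMSO wells with enzyme for no effect and DMSO wells lacking enzyme for full effect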
# Settings: Recombinant SENP6 catalytic domain, aminoluciferin luminescence; at 10 µM; active compounds read high
# Sentrin-specific protease 6 (Homo sapiens), sequence (Q9GZR1 628-1112 limits assumed): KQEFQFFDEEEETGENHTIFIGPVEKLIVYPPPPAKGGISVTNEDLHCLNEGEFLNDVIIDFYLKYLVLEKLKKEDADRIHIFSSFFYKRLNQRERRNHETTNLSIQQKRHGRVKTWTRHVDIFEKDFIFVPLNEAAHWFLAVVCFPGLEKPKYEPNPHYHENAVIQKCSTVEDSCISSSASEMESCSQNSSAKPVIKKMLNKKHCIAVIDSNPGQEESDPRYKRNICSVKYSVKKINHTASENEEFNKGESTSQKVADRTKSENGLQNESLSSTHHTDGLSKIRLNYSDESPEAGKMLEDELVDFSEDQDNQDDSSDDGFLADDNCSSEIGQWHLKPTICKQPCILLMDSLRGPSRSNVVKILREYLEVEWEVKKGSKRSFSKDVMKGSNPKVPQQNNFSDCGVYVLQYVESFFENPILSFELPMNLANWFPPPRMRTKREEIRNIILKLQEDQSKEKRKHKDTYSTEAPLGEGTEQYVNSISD
row,SMILES,inhibition
1,Nc1ccc2nn(-c3ccc(Cl)cc3)nc2c1,95% (active)
2,O=C(Cc1ccc(Cl)cc1)NCc1nc(-c2ccccc2)no1,-9.63%
3,C=CCNC(=S)NNc1ncnc2sc3c(c12)CC(C)(C)OC3,-6.15%
4,CN(C(=O)CSc1nncc2ccccc12)C1CCCCC1,-34.7%
5,Cc1ccc(O)c(CNc2nc3ccccc3n2C)c1,51.5% (active)
6,CCOC(=O)C(NS(=O)(=O)c1ccc(C)cc1)(C(F)(F)F)P(=O)(OCC(C)C)OCC(C)C (stereo not drawn),8.36%
7,Cc1ccc(NC(=O)c2sccc2C)cc1[N+](=O)[O-],82.7% (active)
8,COc1ccc(-c2n[nH]c3c2CN(C(=O)c2ccc(F)cc2)CC3)cc1,-10.3%
9,COc1ccc2nc(NC(=O)NC3CCCCC3)sc2c1,0.352%
10,COCCCNC(=O)CN1CCN(Cc2ccccc2Cl)C1=O,-5.23%
11,NC(=O)Cc1nc2scc(-c3ccc(Cl)cc3)c2c(=O)[nH]1,-10.5%
12,CC1CN(C(=S)SCC(=O)c2ccccc2)CC(C)O1 (stereo not drawn),-20.8%
13,c1ccc(Nc2nc(-c3ccncc3)cs2)nc1,88.8% (active)
14,COc1ccc(OC)c(-c2csc(-c3cccs3)n2)c1,-21.1%
15,COc1cccc(-n2nc(C(=O)N3CCN(Cc4ccccc4)CC3)c3ccccc3c2=O)c1,-0.104%
16,COc1ccc(-c2[nH]nc(-c3ccccc3)c2-c2nc3ccccc3[nH]2)cc1,-1.01%
17,Cc1ccsc1C(=O)N/N=C/c1ccc([N+](=O)[O-])cc1,82.9% (active)
18,O=c1ccc2cc(S(=O)(=O)Nc3ccccc3F)ccc2o1,16.4%
19,O=C(NCCc1ccc(Cl)cc1)C1CCCN1C(=O)NCc1ccccc1 (stereo not drawn),19.7%
20,CCCCN(C(=O)COc1ccc(NC(C)=O)cc1)C1CCS(=O)(=O)C1 (stereo not drawn),-10.3%
21,Cc1ccc2cc(/C=N/Nc3ccc(C(=O)O)cc3)c(Cl)nc2c1,-25%

row,SMILES,inhibition
1,COc1ccc(NC(=O)C2C3C=CC(C3)C2C(=O)NCc2ccccn2)c(OC)c1 (stereo not drawn),10.4%
2,COC(=O)c1c(C)oc(C)c1S(=O)(=O)NCc1ccc(Cl)cc1,-15.4%
3,CCOc1cc(/C=N/NC(=O)c2cc(-c3ccccc3)nc3ccccc23)ccc1O,19.5%
4,CCCCOc1ccc(-c2ncc(C(=O)OCC)c(N)n2)cc1,-8.7%
5,COc1ccccc1NC(=O)C(C)OC(=O)c1ccc(-n2cnnn2)cc1 (stereo not drawn),-16.5%
6,CN(Cc1ccccc1F)C(=O)C(Cc1ccccc1)NC(=O)c1ccccc1 (stereo not drawn),-9.94%
7,O=C(COC(=O)c1ccccn1)NNC(=O)c1ccc(Br)cc1,6.84%
8,CSCc1ccc(C(=O)Nc2cc(C)cc(C)c2)cc1,86% (active)
9,COc1cc2ccccc2cc1C(=O)Nc1nc(C)c(C(C)=O)s1,16.4%
10,O=C(O)c1ccccc1-c1ccccc1C(=O)Nc1cccc2ccccc12,-15.6%
11,CC1CCN(C(=O)c2ccc(CSc3ccc(Cl)cc3)cc2)CC1,15.6%
12,CC1COC2C(O1)N(S(C)(=O)=O)CCN2S(C)(=O)=O (stereo not drawn),-1.6%
13,C/C(=N\NC(=O)CSc1nc2ccccc2c(=O)n1-c1ccccc1C)c1cccs1,6.68%
14,O=C(Nc1nnc(S(=O)(=O)N2CCCCCC2)s1)c1cccc(Br)c1,75.4% (active)
15,O=C(c1ccc(NS(=O)(=O)c2ccc3[nH]c(=O)[nH]c3c2)cc1)N1CCCCC1,-7.59%
16,C=CCNC(=S)N1CCN(CCN=Cc2c(C)[nH]n(-c3ccc([N+](=O)[O-])cc3)c2=O)CC1,1.69%
17,COc1ccc(C(=O)Nc2ccccc2C(=O)N/N=C/c2ccccc2OC)cc1,66.7% (active)
18,O=C(OCC(=O)N1CCCC1)c1ccco1,-23.3%
19,Cc1ccc(NC(=O)[C@H](Cc2ccccc2)NC(=O)C2CCNCC2)cc1,-5.94%
20,COc1cc(/C=N/Nc2nc3ccccc3s2)ccc1O,85.4% (active)
21,O=C1c2ccccc2NC(c2ccc(-c3cccc(Cl)c3)o2)N1O (stereo not drawn),2.11%

row,SMILES,inhibition
1,O=C(CN1CCN(c2cccc(Cl)c2)CC1)Nc1ccc(S(=O)(=O)N2CCOCC2)cc1,5.09%
2,Cc1cccc(NC(=O)Nc2ccc3c(c2)OCO3)n1,-17.4%
3,Cc1ccc(SCC(=O)Nc2ncc(C)s2)cc1,-5.14%
4,C=CCOc1ccc(Cl)cc1CNCCCN1CCOCC1,7.54%
5,Clc1ccc(Nc2nc(-c3cccs3)cs2)nc1,35.3%
6,Cc1cc(Nc2cccc(C)c2C)n2ncnc2n1,-7.33%
7,CC(=O)Oc1cccc(C(=O)Nc2ccccc2NC(=O)c2cccc(OC(C)=O)c2)c1,7.29%
8,Nc1nc(NCC(=O)O)nc(N2CCCCCC2)c1[N+](=O)[O-],11.1%
9,COc1ccc(-c2oc3ncn(Cc4ccco4)c(=N)c3c2-c2ccc(OC)cc2)cc1,-13.1%
10,O=C(CCCN1C(=O)/C(=C/c2ccccc2)SC1=S)Nc1ccc(O)cc1,21.3%
11,CCOc1ccc(NC(=O)CCC(=O)NNC(=O)NC2CCCCC2)cc1,-9.85%
12,COc1ccc(N(Cc2ccccc2)S(=O)(=O)c2cccc(C(=O)O)c2)cc1,-6.92%
13,COc1ccc(C)cc1S(=O)(=O)Nc1cccc(Cl)c1Cl,-4.81%
14,O=C(/C=C/c1ccco1)Nc1ccc(Oc2ccccc2)cc1,80.1% (active)
15,CCCc1ccc(-c2c(C)sc(NC(=O)c3ccnn3C)c2C#N)cc1,-0.479%
16,Cc1ccc(-c2nc(-c3cccnc3)sc2CC(=O)Nc2ccc(C)c(Cl)c2)cc1,-22%
17,CC(NC(=O)COC(=O)c1ccc2c(c1)OCO2)c1ccccc1 (stereo not drawn),-2.95%
18,CCn1cc(-c2cc(C(=O)O)on2)c(C)n1,15.3%
19,CCS(=O)(=O)c1ccc(C(=O)NC)c(Cl)c1Cl,5.83%
20,Cc1cccc(NC(=O)COc2ccc(Br)cc2C)n1,69.2% (active)
21,Cc1ccc(C(=O)N/N=C\c2cc(Br)c(Br)o2)cn1,66% (active)
